PubChem BioAssay (NCATS)
“And” between values parts separate entries of the source, which are not always exact repeats. Equal entries are not always repeated. Results filed as inconclusive are left out. Where a call stands in place of a potency, no number is given. A number with no mark means an inactive call. The source made the active and inactive calls. The call rests on the fitted dose curve; in most records, active means well fitted cell-killing curve with a large enough effect; inconclusive means small, poorly fitted or top-dose-only effect; inactive means flat fitted curve, though single readings scatter.

experiment: Cellular viability qHTS for adrenocortical cancer (ACC) cell line NCI-H295R (AID 1963990); conditions: CellTiter-Glo ATP luminescence, 48 h; series mostly up to 46.1 µM; further: nearly all actives have a fitted effect of over 60% in size
How it was run: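 CellTiter-Glo ATP luminescence, read 48 h after compound addition, measured viability of NCI-H295R adrenocortical cells grown serum-free with ITS. Final concentrations spanned up to 46 uM. Data normalized to DMSO and doxorubicin, fitted for IC50 and maximal response.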

Row | SMILES | Potency | activity change, negative = viability loss
1 | O=C(CCCl)NCCc1ccccc1 | inactive | 
2 | O=C(CO)[C@@H](O)[C@H](O)[C@@H](O)CO | inactive | 
3 | Nc1ccc(C(=O)O)c(O)c1 | inactive | 
4 | Oc1cc(O)c2c(c1)O[C@H](c1ccc(O)c(O)c1)[C@H](O)C2 | inactive | 
5 | Nc1ccc(S(=O)(=O)Nc2cnc3ccccc3n2)cc1 | inactive | 
6 | CC(=O)N[C@@H](CC(C)C)C(=O)O | inactive | 
7 | Cc1ccc(-c2nc(N)nc3c2nnn3Cc2cccc(CO[C@H]3CCOC3)n2)o1 | inactive | 
8 | Nc1ccc([N+](=O)[O-])c(C(F)(F)F)c1 | inactive | 
9 | CCCNC(C)(C)COC(=O)c1ccccc1 | inactive | 
10 | CCOCCOC(=O)/C=C/c1ccc(OC)cc1 | inactive | 
11 | COCc1c(-c2ccc(NC(=O)Nc3cc(C(F)(F)F)ccc3F)c(F)c2)c2c(N)ncnn2c1CN1CCOCC1 | inactive | 
12 | C=C[C@H]1CN2CC[C@H]1C[C@@H]2[C@@H](O)c1ccnc2ccc(OC)cc12 | inactive | 
13 | CC(=O)Nc1ccc(C(=O)Nc2ccccc2N)cc1 | 6.31 µM (active) | 
14 | COc1cccc2c1C(=O)c1c(O)c3c(c(O)c1C2=O)C[C@@](O)(C(=O)CO)C[C@@H]3O[C@H]1C[C@H](N)[C@H](O[C@@H]2CCCCO2)[C@H](C)O1 | 3.66 µM (active) | 
15 | OC1(c2ccc(Cl)c(C(F)(F)F)c2)CCN(CCCC(c2ccc(F)cc2)c2ccc(F)cc2)CC1 | 3.66 µM (active) | 
16 | CCN1/C(=C/C(C)=O)Sc2ccc(OC)cc21 | inactive | 
17 | CCOC(=O)CCNc1cc(N2CCc3ccccc3CC2)nc(-c2ccccn2)n1 | 8.91 µM (active) | 
18 | CCN(C(=O)c1ccccc1OC)c1cc2c(cc1N1CCNC[C@H]1C)n(C)c(=O)n2C | inactive | 
19 | NS(=O)(=O)c1cc2c(cc1C(F)(F)F)NC(Cc1ccccc1)NS2(=O)=O (stereo not given) | inactive | 
20 | NC12CC3CC(CC(C3)C1)C2 | inactive | 

Row | SMILES | Potency | activity change, negative = viability loss
21 | C[C@]12CCCN1CC1=NNC(=O)c3cc(F)cc4[nH]c2c1c34 | inactive | 
22 | N=C(N)c1ccc2nc(-c3cc(CC(=O)N[C@@H](CC(=O)O)C(=O)O)cc(-c4cc(S(N)(=O)=O)ccc4O)c3O)[nH]c2c1 | inactive | 
23 | C(=C\c1ccccc1)/CN1CCN(C(c2ccccc2)c2ccccc2)CC1 | inactive | 
24 | N#Cc1ccc(C2CCCc3cncn32)cc1 (stereo not given) | inactive | 
25 | CC(C)CCCC(C)N (stereo not given) | inactive | 
26 | CCC(=C/[C@H](C)C/C=C/C(C)=C/[C@@H](C)C(=O)[C@@H](C)[C@H](O)[C@@H](C)C/C(C)=C/C(=O)O)/C=C/[C@@H]1OC(=O)C=C[C@@H]1C | 0.01 µM (active) | 
27 | NC(=O)/C(=C/n1cnc(-c2cc(C(F)(F)F)cc(C(F)(F)F)c2)n1)c1cncnc1 | 3.16 µM (active) | 
28 | O=C(O)C(S)C(S)C(=O)O (stereo not given) | inactive | 
29 | CN1CCCN=C1/C=C/c1cccs1 | inactive | 
30 | Cn1cc(-c2c[nH]c3ncnc(N4CCOCC4)c23)cn1 | inactive | 
31 | COc1ccc(/C=C\c2cc(OC)c(OC)c(OC)c2)cc1O | 0.0089 µM (active) | 
32 | CCn1cc(C(=O)O)c(=O)c2cnc(N3CCCC3)nc21 |  | -14.1% [at 9.17 µM]
33 | COc1cccc2c1C(=O)c1c(O)c3c(c(O)c1C2=O)C[C@@](O)(/C(CO)=N/NC(=O)CCCCCN1C(=O)C=CC1=O)C[C@@H]3O[C@H]1C[C@H](N)[C@H](O)[C@H](C)O1 | 14.1 µM (active) | 
34 | CCCOc1ccn2c(C(C)=O)cc(-c3ccccc3S(C)(=O)=O)c2c1 | inactive | 
35 | O=C(CCCCCCNC(=O)c1cnc(N(c2ccccc2)c2ccccc2Cl)nc1)NO | 11.2 µM (active) | 
36 | O=C1NC(=O)/C(=C/c2ccc3nccc(-c4ccncc4)c3c2)S1 | 0.631 µM (active) | 
37 | CN[C@H]1CC[C@@H](c2ccc(Cl)c(Cl)c2)c2ccccc21 | 4.61 µM (active) and 8.91 µM (active) | 
38 | CN(C)CCn1nnnc1SCC1=C(C(=O)O)N2C(=O)[C@@H](NC(=O)Cc3csc(N)n3)[C@H]2SC1 | inactive | 
39 | C[C@@H]1C(=O)OC2[C@H](O)[C@]34[C@H]5C[C@@H](C(C)(C)C)[C@]36[C@@H](OC(=O)[C@@H]6O)O[C@@]4(C(=O)O5)[C@]21O (stereo not given in full) | inactive | 
40 | COc1c(Nc2ncc(Cl)c(N[C@H]3[C@H](C(N)=O)[C@@H]4C=C[C@@H]3C4)n2)ccc2c1CCC(N1CCOCC1)CC2 (stereo not given in full) | 7.94 µM (active) | 
